In PubChem BioAssay:
Values without a mark were called inactive. The list shows a part of the results. Calls of active or inactive are those of the source.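 Rule for the calls, unless noted: active = inhibition above the hit cutoff set in the earlier primary screen (cut at about 27% in these data); inactive = the rest.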

Experiments:
[1] = biological target: Protein phosphatase methylesterase 1 (Homo sapiens) (UniProt Q9Y570); test: human PME-1 methylesterase inhibition confirmation – biochemical, fluorescence polarization, FP-Rh probe, triplicate (AID 2171); details: recombinant PME-1, FP-Rh probe fluorescence polarization; at 5.9 µM; stronger effect = higher value;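 note: 0% = enzyme with DMSO and 100% = wells lacking PME-1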
Sequence of Protein phosphatase methylesterase 1 (Homo sapiens) (Q9Y570 whole entry, looked up): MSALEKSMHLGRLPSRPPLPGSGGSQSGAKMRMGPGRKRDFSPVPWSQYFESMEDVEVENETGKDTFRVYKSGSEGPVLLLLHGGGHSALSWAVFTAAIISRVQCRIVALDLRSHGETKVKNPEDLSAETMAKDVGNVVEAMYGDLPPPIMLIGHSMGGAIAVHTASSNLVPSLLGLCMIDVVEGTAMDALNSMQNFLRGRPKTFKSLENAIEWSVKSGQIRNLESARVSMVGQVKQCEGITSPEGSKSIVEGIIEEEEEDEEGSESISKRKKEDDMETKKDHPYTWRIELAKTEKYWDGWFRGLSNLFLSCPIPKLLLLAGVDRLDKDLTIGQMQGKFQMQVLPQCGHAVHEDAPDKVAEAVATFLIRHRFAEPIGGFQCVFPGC

[2] = StAR promoter reporter inhibitors, counter-screen for LRH-1 inverse agonist project, cell-based, luminescence, high throughput (AID 651611; in the data active = inhibition above about 28%); details: StAR promoter luciferase reporter counterscreen, at 3.6 µM, stronger effect = higher value
[3] = biological target: Nuclear receptor subfamily 5 group A member 2 (Homo sapiens) (UniProt O00482); test: NR5A2 activity suppression in reporter cells – cell-based, luminescence, confirmation (AID 651613; in the data active = inhibition above about 42%;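 note: HEK293T cells co-transfected with LRH-1 and StAR promoter luciferase reporter; 0% = vehicle wells and 100% = parental cells lacking receptor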); details: cell-based LRH-1 luciferase reporter, inverse agonism; at 3.6 µM; stronger effect = higher value
Sequence of Nuclear receptor subfamily 5 group A member 2 (Homo sapiens) (O00482 whole entry, looked up): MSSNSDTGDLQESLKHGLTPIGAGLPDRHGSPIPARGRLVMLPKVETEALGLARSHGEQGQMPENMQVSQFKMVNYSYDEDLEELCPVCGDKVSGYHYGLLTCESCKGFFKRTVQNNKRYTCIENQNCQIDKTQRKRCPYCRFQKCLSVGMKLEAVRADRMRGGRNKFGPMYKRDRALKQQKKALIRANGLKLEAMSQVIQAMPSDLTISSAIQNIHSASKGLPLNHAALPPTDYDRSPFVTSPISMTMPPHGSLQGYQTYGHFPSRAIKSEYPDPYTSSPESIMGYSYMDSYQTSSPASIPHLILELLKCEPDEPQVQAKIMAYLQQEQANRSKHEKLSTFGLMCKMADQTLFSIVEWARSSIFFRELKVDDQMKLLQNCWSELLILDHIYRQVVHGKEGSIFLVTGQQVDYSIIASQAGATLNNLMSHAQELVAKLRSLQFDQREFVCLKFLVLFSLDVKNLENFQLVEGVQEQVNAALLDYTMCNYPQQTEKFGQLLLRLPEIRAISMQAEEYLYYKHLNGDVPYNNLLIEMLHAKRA

[4] = biological target: Steroidogenic factor 1 (Homo sapiens) (UniProt Q13285); test: inverse agonism at SF1 nuclear receptor – cell-based, luminescence, high throughput, counter-screen for LRH-1 inverse agonist project (AID 651614; in the data active = inhibition above about 44%;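 note: cells cotransfected with StAR promoter reporter and SF1 expression vector; 0% = vehicle on cells with receptor and 100% = vehicle on cells lacking receptor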); details: cell-based SF1 luciferase reporter, at 3.6 µM, stronger effect = higher value
Sequence of Steroidogenic factor 1 (Homo sapiens) (Q13285 whole entry, looked up, the tested form may be a part): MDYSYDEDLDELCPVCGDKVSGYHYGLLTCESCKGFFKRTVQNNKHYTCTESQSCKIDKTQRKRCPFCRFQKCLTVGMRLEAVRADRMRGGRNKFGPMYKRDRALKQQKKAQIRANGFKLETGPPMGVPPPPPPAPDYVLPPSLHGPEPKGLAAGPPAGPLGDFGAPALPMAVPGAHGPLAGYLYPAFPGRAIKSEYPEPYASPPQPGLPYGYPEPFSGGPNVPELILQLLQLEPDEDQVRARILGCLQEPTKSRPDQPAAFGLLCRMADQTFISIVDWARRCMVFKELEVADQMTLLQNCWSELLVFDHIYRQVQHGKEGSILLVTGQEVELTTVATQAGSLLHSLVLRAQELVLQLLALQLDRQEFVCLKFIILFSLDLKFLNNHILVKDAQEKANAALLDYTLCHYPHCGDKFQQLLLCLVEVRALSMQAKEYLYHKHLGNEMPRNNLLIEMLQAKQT

[5] = compounds suppressing VP16-driven luciferase signal – cell-based, luminescence, high throughput, counter-screen for LRH-1 inverse agonist project (AID 651615; in the data active = inhibition above about 33%); details: Gal4-VP16 luciferase reporter cells, at 3.6 µM, stronger effect = higher value
[6] = biological target: Nuclear receptor coactivator 3 (Homo sapiens) (UniProt Q9Y6Q9); test: NCOA3 GAL4-fusion reporter inhibition – cell-based, luminescence, quadruplicate, confirmation (AID 588792;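 active = mean inhibition over 43.08%, the solvent-only control mean plus 3 SD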;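 note: 0% = DMSO treated cells and 100% = gossypol at 36 µM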); details: HEK293 GAL4-SRC3 luciferase reporter, at 3.6 µM, stronger effect = higher value
Sequence of Nuclear receptor coactivator 3 (Homo sapiens) (Q9Y6Q9 whole entry, looked up, the tested form may be a part): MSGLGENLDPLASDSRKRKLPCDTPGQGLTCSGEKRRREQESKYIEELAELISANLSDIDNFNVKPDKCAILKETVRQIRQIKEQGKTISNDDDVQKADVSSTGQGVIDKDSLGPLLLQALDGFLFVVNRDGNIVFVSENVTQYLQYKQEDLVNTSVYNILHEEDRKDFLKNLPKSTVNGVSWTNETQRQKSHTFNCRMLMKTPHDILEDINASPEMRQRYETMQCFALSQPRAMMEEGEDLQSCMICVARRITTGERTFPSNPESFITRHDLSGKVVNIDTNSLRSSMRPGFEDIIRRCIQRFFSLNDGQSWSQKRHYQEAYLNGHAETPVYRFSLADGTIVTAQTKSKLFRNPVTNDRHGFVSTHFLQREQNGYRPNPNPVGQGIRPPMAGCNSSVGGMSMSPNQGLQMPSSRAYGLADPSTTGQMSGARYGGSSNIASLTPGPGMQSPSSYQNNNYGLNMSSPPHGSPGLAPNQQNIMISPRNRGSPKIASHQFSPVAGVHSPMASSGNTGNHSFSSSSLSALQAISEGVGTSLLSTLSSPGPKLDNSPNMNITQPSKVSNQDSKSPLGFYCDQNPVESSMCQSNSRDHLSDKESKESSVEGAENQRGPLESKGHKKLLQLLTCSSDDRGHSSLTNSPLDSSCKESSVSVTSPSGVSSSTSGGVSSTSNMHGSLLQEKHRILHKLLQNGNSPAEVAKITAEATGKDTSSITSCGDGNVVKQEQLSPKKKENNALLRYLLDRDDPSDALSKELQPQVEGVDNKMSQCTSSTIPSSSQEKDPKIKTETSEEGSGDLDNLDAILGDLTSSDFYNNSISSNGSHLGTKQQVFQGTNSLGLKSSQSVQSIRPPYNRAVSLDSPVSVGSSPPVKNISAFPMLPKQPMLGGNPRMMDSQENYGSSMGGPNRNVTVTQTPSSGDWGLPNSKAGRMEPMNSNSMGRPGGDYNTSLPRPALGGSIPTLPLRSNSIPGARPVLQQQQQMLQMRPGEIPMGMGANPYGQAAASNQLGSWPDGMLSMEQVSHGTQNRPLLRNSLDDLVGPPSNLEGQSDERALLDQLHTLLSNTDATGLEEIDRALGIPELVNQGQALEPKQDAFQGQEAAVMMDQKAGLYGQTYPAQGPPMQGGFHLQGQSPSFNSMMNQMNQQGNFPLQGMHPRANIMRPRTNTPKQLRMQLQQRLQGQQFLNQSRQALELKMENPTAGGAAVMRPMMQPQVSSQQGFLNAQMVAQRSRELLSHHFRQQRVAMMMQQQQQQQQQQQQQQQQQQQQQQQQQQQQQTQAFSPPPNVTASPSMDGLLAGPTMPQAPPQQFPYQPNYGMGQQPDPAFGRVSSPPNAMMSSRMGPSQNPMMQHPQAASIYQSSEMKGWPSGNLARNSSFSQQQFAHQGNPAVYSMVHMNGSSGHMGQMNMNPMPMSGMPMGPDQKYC

[7] = test system: transactivating tegument protein VP16 (Human herpesvirus 1), Gal4-VP16 luciferase reporter; test: repression of VP16-driven luciferase reporter – cell-based, luminescence, high throughput, counter-screen for SRC3 inhibitor project (AID 588794; in the data active = inhibition above about 30%); details: mammalian cells, at 3.6 µM, stronger effect = higher value
[8] = test system: transactivating tegument protein VP16 (Human herpesvirus 1); test: compounds suppressing VP16-driven luciferase signal – cell-based, luminescence, single concentration, counter-screen for SRC2 inhibitor project (AID 652007; in the data active = inhibition above about 36%); details: cell-based VP16 transactivation luciferase reporter, at 8.9 µM, stronger effect = higher value
[9] = biological target: Nuclear receptor coactivator 2 (Homo sapiens) (UniProt Q15596); test: inhibition of GAL4-SRC2 driven luciferase expression – cell-based, luminescence, HEK293, triplicate, confirmation (AID 652008;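 active = mean inhibition above 46.5%, the solvent-only control mean plus 3 SD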;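 note: 0% = DMSO-treated cells and 100% = Gossypol at 36 µM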); details: HEK293 GAL4-SRC2 luciferase reporter, at 8.9 µM, stronger effect = higher value
Sequence of Nuclear receptor coactivator 2 (Homo sapiens) (Q15596 whole entry, looked up, the tested form may be a part): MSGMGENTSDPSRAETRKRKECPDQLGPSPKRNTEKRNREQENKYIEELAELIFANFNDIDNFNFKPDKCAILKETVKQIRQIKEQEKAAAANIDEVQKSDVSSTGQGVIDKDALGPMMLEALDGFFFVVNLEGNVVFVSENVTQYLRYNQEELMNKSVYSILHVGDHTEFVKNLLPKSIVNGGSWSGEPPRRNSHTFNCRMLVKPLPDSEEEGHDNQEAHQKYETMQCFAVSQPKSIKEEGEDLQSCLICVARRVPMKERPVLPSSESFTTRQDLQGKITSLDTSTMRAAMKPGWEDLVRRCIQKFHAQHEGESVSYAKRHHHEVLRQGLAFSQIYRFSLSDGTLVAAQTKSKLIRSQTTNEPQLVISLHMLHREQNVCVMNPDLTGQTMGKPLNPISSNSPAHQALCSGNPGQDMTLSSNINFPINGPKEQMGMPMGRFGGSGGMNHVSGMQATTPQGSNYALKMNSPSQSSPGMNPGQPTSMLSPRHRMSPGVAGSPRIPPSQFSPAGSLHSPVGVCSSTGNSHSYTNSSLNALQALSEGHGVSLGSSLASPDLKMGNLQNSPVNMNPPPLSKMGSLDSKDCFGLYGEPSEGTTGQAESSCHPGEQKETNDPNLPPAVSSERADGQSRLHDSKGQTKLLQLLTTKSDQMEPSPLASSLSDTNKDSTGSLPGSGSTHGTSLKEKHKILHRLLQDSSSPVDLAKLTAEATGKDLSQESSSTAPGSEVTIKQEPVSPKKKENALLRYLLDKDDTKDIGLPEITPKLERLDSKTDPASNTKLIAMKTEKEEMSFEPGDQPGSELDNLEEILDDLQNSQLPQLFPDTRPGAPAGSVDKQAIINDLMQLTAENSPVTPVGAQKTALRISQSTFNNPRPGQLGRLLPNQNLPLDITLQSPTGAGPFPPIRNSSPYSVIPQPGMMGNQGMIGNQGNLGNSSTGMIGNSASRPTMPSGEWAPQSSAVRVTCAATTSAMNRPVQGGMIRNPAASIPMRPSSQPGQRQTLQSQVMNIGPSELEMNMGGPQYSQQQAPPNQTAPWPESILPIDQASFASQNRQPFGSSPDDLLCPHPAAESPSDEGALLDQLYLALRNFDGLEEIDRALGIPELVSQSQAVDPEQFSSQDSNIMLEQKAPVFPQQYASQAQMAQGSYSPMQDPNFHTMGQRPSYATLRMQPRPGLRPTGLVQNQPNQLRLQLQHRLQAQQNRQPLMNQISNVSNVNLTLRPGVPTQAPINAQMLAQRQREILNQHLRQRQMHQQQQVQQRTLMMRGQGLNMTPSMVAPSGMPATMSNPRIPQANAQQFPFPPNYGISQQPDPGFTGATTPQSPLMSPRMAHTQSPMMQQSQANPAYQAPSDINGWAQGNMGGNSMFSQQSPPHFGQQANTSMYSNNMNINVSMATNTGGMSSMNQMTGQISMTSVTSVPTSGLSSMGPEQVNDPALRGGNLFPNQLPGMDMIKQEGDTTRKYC

[10] = biological target: Glutathione S-transferase omega-1 (Homo sapiens) (UniProt P78417); test: recombinant GSTO1 blockers, retest – biochemical, fluorescence polarization, triplicate, counter-screen for RBBP9 inhibitor project, confirmation (AID 2176;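 active = inhibition above the primary screen's cutoff, its mean inhibition plus 3 SD, cut at about 35% in these data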;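 note: loss of polarization as inhibitors block binding of rhodamine sulfonate ester activity probe; 0% = GSTO1 with DMSO and 100% = wells lacking GSTO1 enzyme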); details: recombinant GSTO1, probe fluorescence polarization; at 5.96 µM; stronger effect = higher value
Sequence of Glutathione S-transferase omega-1 (Homo sapiens) (P78417 whole entry, looked up): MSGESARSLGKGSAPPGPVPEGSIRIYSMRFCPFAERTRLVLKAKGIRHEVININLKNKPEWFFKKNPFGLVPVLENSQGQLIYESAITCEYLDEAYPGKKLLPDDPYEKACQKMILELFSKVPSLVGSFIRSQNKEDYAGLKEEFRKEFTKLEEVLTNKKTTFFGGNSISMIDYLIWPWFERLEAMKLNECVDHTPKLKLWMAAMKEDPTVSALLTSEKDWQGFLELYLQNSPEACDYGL

C1=C(CCNc2ncnc3c2[nH]c2ccccc23)CCCC1
inhibition [1]: 29.3% (active) | inhibition [2]: -12% | inhibition [3]: 36% | inhibition [4]: 41.4% | inhibition [5]: 37.5% (active)

Cc1ccc(NC(=O)c2ccc(Nc3c([N+](=O)[O-])cc([N+](=O)[O-])cc3[N+](=O)[O-])cc2)cc1
inhibition [1]: 30.6% (active) | inhibition [6]: 7.5% | inhibition [7]: 2.96% | inhibition [8]: 50% (active) | inhibition [9]: 27.1%

O=C(O)c1cccc(NC(=S)N/N=C/c2c[nH]c3ccccc23)c1
inhibition [10]: 54.5% (active)

O=C(Nc1cc(N2CCOCC2)ncn1)NC1(C(F)(F)F)Oc2ccc(Cl)cc2O1 (stereo not drawn)
inhibition [10]: 8.59%

Cc1cccc(-n2c3nc(=O)[nH]c(=O)c-3cc3cc([N+](=O)[O-])ccc32)c1
inhibition [1]: 50.6% (active) | inhibition [2]: 20.4% | inhibition [3]: 42.1% (active) | inhibition [4]: 47.4% (active) | inhibition [5]: 27.6%

CN(C)S(=O)(=O)c1cccc(NC(=S)N/N=C/c2cc(Br)ccc2O)c1
inhibition [1]: 16.8% | inhibition [6]: 55.4% (active) | inhibition [7]: 59.2% (active) | inhibition [8]: -15.5% | inhibition [9]: 24.2%

COC(=O)N1C(=O)[C@](c2ccccc2)(C2CCCC2)N1C(=O)OC
inhibition [1]: 86.9% (active) | inhibition [8]: -1.09% | inhibition [9]: -4.92%

CC(=O)C1C(=O)c2c(cccc2[N+](=O)[O-])C1=Nc1ccc(S(N)(=O)=O)cc1 (stereo not drawn)
inhibition [1]: 30.2% (active) | inhibition [8]: -19.4% | inhibition [9]: 2.35%

COc1cccc2c1C(=O)c1c(O)c3c(c(O)c1C2=O)C[C@](O)(C(C)=O)C[C@H]3O[C@@H]1C[C@@H](N)[C@@H](O)[C@@H](C)O1
inhibition [1]: 40.8% (active) | inhibition [2]: 67% (active) | inhibition [3]: 104% (active) | inhibition [4]: 92.5% (active) | inhibition [5]: 77.3% (active) | inhibition [8]: 40.6% (active) | inhibition [9]: 41.1%

O=C1C(Cl)=C(Nc2ccc3cn[nH]c3c2)C(=O)c2ccccc21
inhibition [1]: 31.7% (active) | inhibition [8]: -24% | inhibition [9]: 52.9% (active)

Nc1ccc2oc(-c3cc(Br)ccc3Cl)nc2c1
inhibition [1]: 9.02% | inhibition [2]: -34.3% | inhibition [3]: 45.4% (active) | inhibition [4]: 32.9% | inhibition [5]: -44.9%
